Here are results for 15 compounds from PubChem BioAssay (NCI).

This is part of a sample that, as a whole, favours compounds with a hit. Of some 83,000 tested, about 20% had one in any assay.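 Compound tested at a single concentration for 48 hours in 96-well plates; a percent growth value below 10 was scored as active.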 A number with no mark means an inactive call. The source made the active and inactive calls.

The test system of this test is MDA-MB-468 breast. Description: NCI-60 one-dose screen, 48 h (100 = growth as untreated, 0 = no growth, -100 = all killed). The note with it: 10 µM unless noted.
Regarding `CCOC(=O)c1cnc2ccc(OC)cc2c1Nc1cccc(S(=O)(=O)NC)c1`, the growth is 113%.
Next, `Cc1nc(Nc2cccnc2)sc1C(=O)/C=C/c1ccc(Cl)cc1`: 11.8%.
Next, `c1ccc2c(c1)Sc1ccccc1S2`: 93.7%.
To `COc1cc(NCc2ccccc2O)c2ncccc2c1` belongs 90.4%; to `C#Cc1cccc(Nc2ncnc3cc(NC(=O)CCl)ccc23)c1`, -60.8% (active); to `CC(C)(C)[Si](C)(C)OC1[C@@H](CNC(=O)NC(=O)NC(N)=O)O[C@@H](n2cnc3c(NC(=O)Nc4ccccc4)ncnc32)[C@H]1O[Si](C)(C)C(C)(C)C` (stereo not given in full), 99.1%.
For the compound `COc1ccc(OC)c(/C=C2\CCc3ccccc3C2=O)c1`, the growth is -5.15% (active).
Next, `N#CCCCCCn1c2ccccc2c2c3[nH]c(=O)[nH]c(=O)c3c3c4ccccc4n(CCCCCC#N)c3c21`: 69.7%; `Cn1cc(-c2nn3cc(-c4ccncc4)nc3s2)c2cc(Cl)ccc21`: 64.8%.
To `Cc1ccc(C(CC(=O)O)c2c(C)[nH][nH]c2=O)cc1` (stereo not given) belongs 101%.
To `c1ccc(-c2n(Cc3ccc4ccccc4c3)cc[n+]2Cc2ccc3ccccc3c2)cc1` belongs -65.5% (active); to `Cc1cc(N2CCOCC2)nc(N[C@@H]2CCC[C@H](Nc3ccnc4cc(Cl)ccc34)C2)n1`, -6.14% (active).
As for `CC(C)C(C#N)(C(C)C)C(C)C`, the growth is 109%.
Next, `N#Cc1ccccc1-c1ccc(CN2C(=O)S/C(=C\c3ccc(Br)cc3)C2=O)cc1`: 112%; `CCn1cc(C(=O)O)c(=O)c2cc(F)c(N3CCN(S(=O)(=O)c4ccc(Cl)cc4Cl)CC3)cc21`: -1.55% (active).
